Measurements taken from PubChem BioAssay (NCI).
This is part of a sample that, as a whole, favours compounds with a hit. Of some 83,000 tested, about 20% had one in any assay.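 Single-dose data. Exposure time 48 hours. Values below 10 considered active.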 A number with no mark means an inactive call. Calls of active or inactive are those of the source.

How the values were obtained:
Assay in all cases: NCI-60 one-dose screen, 48 h (100 = growth as untreated, 0 = no growth, -100 = all killed)
Details in all cases: 10 µM unless noted
[1] = test system: NCI-H23 lung
[2] = test system: NCI-H226 lung
[3] = test system: NCI-H322M lung
[4] = test system: HOP-62 NSCLC
[5] = test system: NCI-H460 lung
[6] = test system: HOP-92 NSCLC
[7] = test system: NCI-H522 lung
[8] = test system: A549/ATCC NSCLC
[9] = test system: 786-0 renal
[10] = test system: COLO 205 colon
[11] = test system: DU-145 prostate
[12] = test system: K-562 leukemia
[13] = test system: MALME-3M melanoma
[14] = test system: MDA-MB-231 breast
[15] = test system: RXF 393 renal
[16] = test system: SF-268 CNS
[17] = test system: SF-295 CNS
[18] = test system: SF-539 CNS
[19] = test system: M14 melanoma

Row | SMILES | growth [1] | growth [2] | growth [3] [%] | growth [4] | growth [5] | growth [6] | growth [7] | growth [8] | growth [9] | growth [10] | growth [11] | growth [12] | growth [13] | growth [14] | growth [15] [%] | growth [16] | growth [17] | growth [18] | growth [19]
1 | CCN1C(=O)N[C@H]2[C@@H]3NC(=O)c4ccc(Cl)n4[C@@H]3C[C@]21O | 6.06% (active) | 5.43% (active) | 11.7 | -4.56% (active) | 2.06% (active) | 3.95% (active) | -26.9% (active) | 9.08% (active) | -4.85% (active) | -29.5% (active) | 5.1% (active) | 3.13% (active) | -1.41% (active) | -3.51% (active) | 10.2 | 5.4% (active) | 0.996% (active) | -33.5% (active) | -21.3% (active)
2 | CCOP(=O)(CCN1CCN(CCCCCOc2cc3c(cc2OC)C(=O)N2CCC[C@H]2C=N3)CC1)OCC | 104% | 114% | 140 | 109% | 75.5% | -47.9% (active) | 62.7% | 93.9% | 99.1% | 71.4% | 91.5% | 35.7% | 119% | 74.3% | 46 | 57% | 97.3% | 53.5% | 91.8%
3 | CCCCn1c(=O)c(C2CNC(=O)c3ccccc3N2)cc2ccccc21 (stereo unspecified) | 95% | 111% | 111 | 91.8% | 102% | 95.2% | 92.5% | 97.1% | 92.4% | 111% | 108% | 99.3% | 107% | 77.5% | 111 | 98.9% | 96.8% | 89.9% | 107%
4 | O=C(c1c[nH]c2ccccc12)C(Sc1nc2ccccc2c(=O)[nH]1)c1ccccc1 (stereo unspecified) | 116% | 95.9% | 121 | 89.6% | 110% | 91.7% | 93.7% | 93.4% | 104% | 96.9% | 94.3% | 101% | 88.7% | 91.6% | 26.1 | 105% | 93.1% | 89.2% | 104%
